Consider 14 molecules from PubChem BioAssay.

The source made the active and inactive calls.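 Rule for the calls, unless noted: active = fluorescence slope after compound addition differing from the mean of all screened samples at 99.7% confidence, in either direction; inactive = the rest.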

The nature of test [1]: inhibitors of TNFa-induced NFkB p65 translocation, primary screen, imaging, HUVEC, MLSMR starter and 10KST1 sets (AID 438;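 active = inhibition above 20% together with a positive visual image hit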;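 note: compound added about 3h40 before a 20 min TNFalpha stimulation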;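 for inhibition: signal is the nuclear over cytoplasmic p65 intensity ratio per well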). Particulars: HUVEC TNFa-induced p65 nuclear translocation; cell count: measured here: nuclei count (cytotoxicity indicator), at 2.08 µM; inhibition: at 2 µM, stronger effect = higher value, 0% TNFa-plus-vehicle, 100% no-TNFa wells.
Test [2] can be described thus: inhibitors of mutant huntingtin aggregation, primary screen, imaging, exon1htt(103Q)mCFP cells, high-content imaging (AID 483;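 active = visual image review flags a hit and inhibition of aggregation exceeds 20%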;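 note: compound exposure lasted 3 days before fixation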;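 for nuclei count: percent of the per-plate median nuclei count of sample wells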). Particulars: exon1htt(103Q)mCFP cell line, aggregate imaging, at 2 µM; inhibition of aggregation: stronger effect = higher value; nuclei count: measured here: cell count, toxicity.
A short description of test [3]: inhibitors of E-selectin induction by TNFa, primary screen, imaging, HUVEC, immunofluorescence, MLSMR starter and 10KST1 sets (AID 487;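 active = visually confirmed hit in the image check and inhibition above 20%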;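 for inhibition: signal is fraction of cell area covered by stained E-selectin grains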;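 for nuclei count: 100% = median nuclei count of all wells on the same plate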). Conditions: HUVEC TNFalpha-induced E-selectin immunofluorescence imaging, at 2 µM; inhibition: stronger effect = higher value; nuclei count: measured here: cell number, toxicity.
For test [4], the target named is Voltage-gated potassium channel subunit beta-2 (Rattus norvegicus) (UniProt P62483). In words: KvBeta enzyme negative modulators, primary screen, biochemical, NADPH fluorescence (AID 622;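 active = fluorescence slope higher than the sample average by over 3 SD, cut at about -0.22 in these data, passing the limit was not always enough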;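 note: slope of raw intensity against log time taken from 70 to 1610 s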). Particulars: recombinant KvBeta, 4-cyanobenzaldehyde reduction, at 10 µM, stronger effect = higher value.
For test [5] the target is unchanged. Briefly: KvBeta positive modulators, primary screen, biochemical, NADPH fluorescence (AID 623;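 active = NADPH fluorescence slope more negative than the mean of all samples by about 3 SD, 99.7% confidence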;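 note: fluorescence intensity change per second fitted from 20 to 320 s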). Conditions: Recombinant KvBeta, NADPH fluorescence decrease slope, 10 min; at 10 µM; stronger effect = lower value.
For test [6], the target named is Alpha-2C adrenergic receptor (Homo sapiens) (UniProt P18825). In words: modulators of alpha2C/GIRK thallium flux, primary screen, cell-based, HEK293 alpha2C/GIRK1/2 (AID 624).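 Note: slope of fluorescence ratio to pre-addition baseline per second over 15 to 24 s.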 Conditions: thallium flux BTC fluorescence, at 10 µM, actives lie on both sides.
The nature of test [7]: inhibitors of Sendai virus-induced IRF3 signaling, primary screen, TLR/RLR signaling modifier project, cell-based, Sendai virus stimulus, luciferase, 10K MLSCN set (AID 602276;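 active = inhibition at or above 50% at 10 µM; inactive = inhibition below 50%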;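 note: firefly luciferase from ISG56 promoter only with Renilla not read in this screen; 0% = Sendai virus plus DMSO and 100% = medium plus DMSO without virus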). Particulars: HEK293 RL24 IRF3 luciferase reporter, at 10 µM, stronger effect = higher value. (In general: Reporter assays use an easily measured gene product as a stand-in for the process of interest.)
Test [8] is described as follows: inhibitors of poly I:C-induced TLR3 signaling, primary screen, cell-based, poly I:C stimulus, luciferase, 10K MLSCN set (AID 602277;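 active = inhibition of the reporter signal at or above 50%; inactive = inhibition below 50%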). Particulars: HEK293-TLR3 RL24 IRF3 luciferase reporter, at 10 µM, stronger effect = higher value.

Chain of Voltage-gated potassium channel subunit beta-2 (Rattus norvegicus) (P62483 whole entry, looked up): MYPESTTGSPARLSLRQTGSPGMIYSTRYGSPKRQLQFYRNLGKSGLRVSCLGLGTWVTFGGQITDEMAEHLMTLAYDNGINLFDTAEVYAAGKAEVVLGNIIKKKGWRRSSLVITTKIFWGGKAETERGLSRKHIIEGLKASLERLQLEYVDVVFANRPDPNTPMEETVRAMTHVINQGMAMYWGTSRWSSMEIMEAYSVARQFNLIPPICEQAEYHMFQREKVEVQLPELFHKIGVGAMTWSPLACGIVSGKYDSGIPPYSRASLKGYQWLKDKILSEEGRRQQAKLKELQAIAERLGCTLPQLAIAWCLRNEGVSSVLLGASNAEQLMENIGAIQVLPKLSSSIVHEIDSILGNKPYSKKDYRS
Chain of Alpha-2C adrenergic receptor (Homo sapiens) (P18825 whole entry, looked up): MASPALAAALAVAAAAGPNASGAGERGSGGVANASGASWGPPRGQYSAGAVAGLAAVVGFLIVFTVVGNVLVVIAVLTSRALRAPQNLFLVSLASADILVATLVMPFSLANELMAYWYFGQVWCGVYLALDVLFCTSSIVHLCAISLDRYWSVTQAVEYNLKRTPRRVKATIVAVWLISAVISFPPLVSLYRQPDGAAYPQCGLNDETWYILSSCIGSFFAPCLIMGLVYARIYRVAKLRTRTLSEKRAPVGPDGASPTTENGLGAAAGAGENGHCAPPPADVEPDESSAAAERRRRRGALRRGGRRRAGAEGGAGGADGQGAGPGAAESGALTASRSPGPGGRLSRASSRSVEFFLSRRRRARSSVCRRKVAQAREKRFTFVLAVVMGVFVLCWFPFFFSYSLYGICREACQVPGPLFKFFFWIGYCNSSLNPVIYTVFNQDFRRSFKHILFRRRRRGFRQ

For orientation: inhibition means the drop in the measured response relative to a control, in per cent. As for `Cc1ccc(N2CCN(CCc3nc4cc(NS(C)(=O)=O)ccc4n3C)CC2)cc1`, the cell count in test [1] was determined as 322. The inhibition in test [1] was 7% (inactive); in test [3] it was 21.6% (inactive); in test [7] it was -11.6% (inactive); in test [8], -19.7% (inactive). For the same molecule, the inhibition of aggregation in test [2] was 2% (inactive). The nuclei count in test [2] turned out to be 90.6%; in test [3] it was 122%. Besides, in test [4], the fluorescence slope is -0.531 (inactive). For the same molecule, in test [5], the NADPH fluorescence slope was -3.7e-05 (inactive). The slope in test [6] is 0.00789 (inactive).
As for `COc1ccc(NC(=O)C(C)Oc2ccc(/C(C)=N\O)cc2)cc1` (centres undefined), the cell count in test [1] is 581. Also, the inhibition in test [1] is 2.7% (inactive); in test [3], 24.1% (inactive); in test [7], 14.5% (inactive); in test [8] it was 19.2% (inactive). For the same molecule, the inhibition of aggregation in test [2] is 13.8% (inactive). Moreover, the nuclei count in test [2] was 114%; in test [3], 105%. In addition, in test [4], the fluorescence slope was -0.307 (inactive). Besides, in test [5], the NADPH fluorescence slope was 3.7e-05 (inactive). Further, in test [6], the slope was 0.00609 (inactive).
For the molecule `CC1CCc2nn(CC(=O)Nc3ccc(F)cc3F)cc2C1` (centres undefined), the cell count in test [1] is 644. Also, the inhibition is -2.3% (inactive) in test [1], -2.5% (inactive) in test [3], -5.03% (inactive) in test [7] and 21.4% (inactive) in test [8]. For the same molecule, the inhibition of aggregation in test [2] was -37.3% (inactive). Also, the nuclei count amounted to 41.3% in test [2] and 111% in test [3]. In addition, in test [4], the fluorescence slope was -0.543 (inactive). Besides, the NADPH fluorescence slope in test [5] was 1.3e-05 (inactive). Moreover, the slope in test [6] was 0.00669 (inactive).
Consider `CCOC(=O)c1ccc2nc(C)c3c(c2c1)OC(C)C3` (centres undefined), for which the cell count in test [1] was 308. Besides, the inhibition in test [1] was -13% (inactive); in test [3] it was 9% (inactive); in test [7], -5.44% (inactive); in test [8] it was 20.2% (inactive). Besides, the inhibition of aggregation in test [2] was 1.1% (inactive). For the same molecule, the nuclei count in test [2] was determined as 94.2%; in test [3] it was 122%. Further, in test [4], the fluorescence slope is -0.349 (inactive). The NADPH fluorescence slope in test [5] was 1.7e-05 (inactive). The slope in test [6] is 0.00348 (inactive).
In the case of `CCCn1nc(NC(=O)c2cccs2)c2cc3cc(OC)ccc3nc21`, the cell count in test [1] was determined as 630. The inhibition in test [1] is -6.8% (inactive); in test [3] it was -20.4% (inactive); in test [7], -4.8% (inactive); in test [8], -37.7% (inactive). Besides, in test [2], the inhibition of aggregation is -8% (inactive). Moreover, the nuclei count in test [2] amounted to 104%; in test [3] it was 112%. Further, the fluorescence slope in test [4] is -0.119 (inactive). For the same molecule, in test [5], the NADPH fluorescence slope was 2.2e-05 (inactive). Besides, the slope in test [6] was 0.00675 (inactive).
`COc1ccccc1NC(=O)CSc1nnc(-c2ccncc2)n1CC1CCCO1` (centres undefined): in test [1], the cell count came to 626. Moreover, the inhibition is 20.6% (inactive) in test [1], 25.2% (inactive) in test [3], 14.4% (inactive) in test [7] and 98.5% (active) in test [8]. The inhibition of aggregation in test [2] was -8.1% (inactive). In addition, the nuclei count in test [2] stood at 92.8%; in test [3], 100%. The fluorescence slope in test [4] was -0.462 (inactive). Besides, in test [5], the NADPH fluorescence slope was -1.1e-06 (inactive). Further, in test [6], the slope is 0.00619 (inactive).
On to `Cc1ccc(NC(=O)CC2C(=O)NC3CCCCC3N2C(=O)c2ccc(F)cc2)cc1C` (centres undefined), for which, in test [1], the cell count came to 461. Further, the inhibition in test [1] was -10.3% (inactive); in test [3], -55.7% (inactive); in test [7], 12.1% (inactive); in test [8] it was 15.6% (inactive). Moreover, the inhibition of aggregation in test [2] was -9.9% (inactive). Further, the nuclei count in test [2] worked out at 123%; in test [3], 178%. In addition, the fluorescence slope in test [4] was -0.478 (inactive). In test [5], the NADPH fluorescence slope is 2.4e-05 (inactive). For the same molecule, the slope in test [6] is 0.00684 (inactive).
`Cc1ccc(-c2cn3nc(C)c(C)nc3n2)cc1`: the cell count in test [1] stood at 778. For the same molecule, the inhibition in test [1] is -23.3% (inactive); in test [3], -35.5% (inactive); in test [7], 20% (inactive); in test [8], 1.39% (inactive). Moreover, the inhibition of aggregation in test [2] is -5.7% (inactive). Moreover, the nuclei count worked out at 119% in test [2] and 121% in test [3]. For the same molecule, in test [4], the fluorescence slope is -0.007 (active). Also, in test [5], the NADPH fluorescence slope is -3.4e-06 (inactive). Moreover, the slope in test [6] is 0.00494 (inactive).
As for `Cc1occc1-c1nnc(SCC(=O)c2ccc(F)cc2)n1Cc1ccco1`, in test [1], the cell count is 370. Further, the inhibition in test [1] is 5% (inactive); in test [3], -42.8% (inactive); in test [7], 9.07% (inactive); in test [8] it was 12% (inactive). Moreover, in test [2], the inhibition of aggregation is 21.2% (inactive). The nuclei count in test [2] was determined as 87.3%; in test [3], 107%. In addition, in test [4], the fluorescence slope was -0.393 (inactive). In addition, the NADPH fluorescence slope in test [5] is 2e-06 (inactive). The slope in test [6] is 0.00656 (inactive).
With `CCOC(=O)N1CCC(NC(=O)c2cc(C(=O)NC3CCCC3)ccc2CO)CC1`, the cell count in test [1] was 467. The inhibition in test [1] was 0.8% (inactive); in test [3], -14.1% (inactive); in test [7] it was 11.2% (inactive); in test [8] it was 32% (inactive). Also, in test [2], the inhibition of aggregation was 14.4% (inactive). The values for the nuclei count in test [2] and in test [3] were 58.4% and 106%, respectively. Besides, in test [4], the fluorescence slope was -0.535 (inactive). Further, in test [5], the NADPH fluorescence slope is -5.1e-05 (inactive). The slope in test [6] was 0.00598 (inactive).
`COc1ccccc1N1CCN(Cc2nc(N)nc(Nc3ccc(C)c(Cl)c3)n2)CC1`: in test [1], the cell count is 467. For the same molecule, the inhibition in test [1] was -1.9% (inactive); in test [3], -5.6% (inactive); in test [7], 11.5% (inactive); in test [8], 29.6% (inactive). Further, the inhibition of aggregation in test [2] is 17.2% (inactive). The nuclei count in test [2] came out at 97.1%; in test [3], 100%. In test [4], the fluorescence slope is -0.501 (inactive). Moreover, in test [5], the NADPH fluorescence slope was 1e-05 (inactive). For the same molecule, in test [6], the slope is 0.00625 (inactive).
Turning to `COc1cccc(Oc2cnc(N)nc2-c2ccc(OC)cc2O)c1`, in test [1], the cell count was 664. The inhibition in test [1] was -8.2% (inactive); in test [3], -111% (inactive); in test [7], 23.8% (inactive); in test [8] it was 38% (inactive). For the same molecule, the inhibition of aggregation in test [2] was 5.1% (inactive). The nuclei count in test [2] was 112%; in test [3], 87.8%. Further, the fluorescence slope in test [4] was -0.427 (inactive). In addition, in test [5], the NADPH fluorescence slope is -5.9e-05 (inactive). In test [6], the slope is 0.00372 (inactive).
As for `COc1ccc(CN(Cc2nc3ccccc3c(=O)[nH]2)C(=O)NC2CCCCC2)cc1`, in test [1], the cell count came to 389. Also, the inhibition in test [1] was -8.4% (inactive); in test [3], -95.3% (inactive); in test [7], 15.1% (inactive); in test [8] it was 29.3% (inactive). The inhibition of aggregation in test [2] is 4.6% (inactive). Besides, the nuclei count worked out at 100% in test [2] and 84.3% in test [3]. Moreover, the fluorescence slope in test [4] is -0.359 (inactive). Besides, the NADPH fluorescence slope in test [5] is -2.1e-05 (inactive). In test [6], the slope is 0.00294 (inactive).
In the case of `CCOc1ccc(NC(=O)CC2NCCNC2=O)cc1` (centres undefined), the cell count in test [1] was 738. For the same molecule, the inhibition in test [1] was -10.9% (inactive); in test [3], -39.4% (inactive); in test [7], 9.27% (inactive); in test [8], 13.9% (inactive). In addition, the inhibition of aggregation in test [2] was -1.6% (inactive). The nuclei count was 126% in test [2] and 99.2% in test [3]. In addition, the fluorescence slope in test [4] was -0.302 (inactive). Further, the NADPH fluorescence slope in test [5] is -7e-05 (inactive). In addition, the slope in test [6] is 0.00573 (inactive).
